The supplement of paper PMC8975748
Counter-ions that a name gives are not always drawn.

Tested on: Saccharomyces cerevisiae BY4741 SeMeCo community
Test: z-score of subpopulation abundance vs DMSO median, subpopulation auxotrophic for HUM; higher = larger share of this subpopulation than in DMSO controls
Details: 10 µM; 24 h; SM minimal medium; subpopulation (auxotrophy): HUM
Protocol: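 Fluorescent four-plasmid SeMeCo (self-establishing metabolically cooperating S. cerevisiae BY4741 community; plasmids pH-mRuby2, pL-mWasabi, pU-eCFP, pM-TagRFP657) was grown 24 h in minimal SM medium with each Selleck FDA-approved drug at 10 µM in 384-well plates. Cells were fixed and imaged by high-content confocal microscopy. For each auxotrophic subpopulation (and the prototroph), a z-score gives the deviation from the DMSO vehicle-control population median.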

SMILES	z-score of subpopulation abundance
OC[C@H]1O[C@H](OCC2O[C@@H](O)[C@H](O)[C@@H](O)[C@@H]2O)[C@H](O)[C@@H](O)[C@H]1O (stereo not given in full) [Melibiose]	0.46
COc1cc2c(cc1OC)[C@@H]1Cc3ccc(OC)c(OC)c3CN1CC2 [Rotundine]	0.14
O=c1n(CCCN2CCN(c3cccc(Cl)c3)CC2)nc2ccccn12 [Trazodone HCl]	0.45
N[C@@H](C(=O)N[C@@H]1C(=O)N2C(C(=O)O)=C(Cl)CS[C@H]12)c1ccccc1 [Cefaclor]	0.37
COc1ccnc(C[S+]([O-])c2nc3cc(OC(F)F)ccc3[nH]2)c1OC (stereo not given) [Pantoprazole]	-0.2
COc1ccc(NS(=O)(=O)c2ccc(N)cc2)nn1 [Sulfamethoxypyridazine]	-0.17
CN(C)CCc1c[nH]c2ccc(C[C@H]3COC(=O)N3)cc12 [Zolmitriptan]	-0.45
Cc1nc2n(c(=O)c1CCN1CCC(c3noc4cc(F)ccc34)CC1)CCCC2 [Risperidone]	1.02
CCCOc1ccc2[nH]c(NC(=O)OC)nc2c1 [Oxibendazole]	1.12
CC[C@@H]([C@H](C)O)n1ncn(-c2ccc(N3CCN(c4ccc(OC[C@@H]5CO[C@@](Cn6cncn6)(c6ccc(F)cc6F)C5)cc4)CC3)cc2)c1=O [Posaconazole]	11.8
CC(=O)[C@@]1(O)CC[C@H]2[C@@H]3C[C@H](C)C4=CC(=O)CC[C@]4(C)[C@H]3CC[C@@]21C [Medroxyprogesterone]	-0.08
Clc1ccc(CCC(Cn2ccnc2)Sc2c(Cl)cccc2Cl)cc1 (stereo not given) [Butoconazole nitrate]	5.03
Nc1nc2[nH]cc(CCc3ccc(C(=O)N[C@@H](CCC(=O)O)C(=O)O)cc3)c2c(=O)[nH]1 [Pemetrexed Disodium Hydrate]	-4.9
N[C@@H]1CN(c2c(F)cc3c(=O)c(C(=O)O)cn([C@@H]4C[C@@H]4F)c3c2Cl)CC12CC2 [Sitafloxacin Hydrate]	0.81
CCC(=O)Oc1ccc2c(c1)CCC1C2CCC2(C)C(OC(=O)CC)CCC12 (stereo not drawn) [Estradiol dipropionate(17-Beta-Estradiol-3,17-Dipropionate)]	-0.16
N#CC(c1ccc(Cl)cc1)c1c(Cl)cc(-n2ncc(=O)[nH]c2=O)cc1Cl (stereo not given) [Diclazuril]	-0.94
CCC(=O)NS(=O)(=O)c1ccc(-c2c(-c3ccccc3)noc2C)cc1 [Parecoxib Sodium]	1.38
O=C(CCCN1CC=C(n2c(=O)[nH]c3ccccc32)CC1)c1ccc(F)cc1 [Droperidol]	-0.23
N/C(=N\N=C\c1ccc(Cl)cc1)N/N=C/c1ccc(Cl)cc1 [Robenidine Hydrochoride]	11.9
O=C(Nc1cc(Cl)cc(Cl)c1O)c1c(O)c(Cl)cc(Cl)c1Cl [Oxyclozanide]	-0.71

SMILES	z-score of subpopulation abundance
CN1CCC(=C2c3ccccc3C=Cc3ccccc32)CC1 [Cyproheptadine hydrochloride]	-0.68
C=CCCCCCCCCC(=O)[O-].C=CCCCCCCCCC(=O)[O-].[Zn+2] [Zinc Undecylenate]	-0.02
NCc1ccccc1CC(=O)N[C@@H]1C(=O)N2C(C(=O)O)=C(CSc3nnnn3CC(=O)O)CS[C@H]12 [Ceforanide]	0.56
C[C@]12CCC3=C4CCC(=O)C=C4CC[C@H]3[C@@H]1CC[C@@]2(O)CC#N [Dienogest]	-0.51
CC(C)COc1ccc(CNC(=O)N(Cc2ccc(F)cc2)C2CCN(C)CC2)cc1 [Pimavanserin]	-0.82
O=C(O)c1cn(-c2ccc(F)cc2)c2cc(N3CCNCC3)c(F)cc2c1=O [Sarafloxacin HCl]	0.61
CC(=O)C1C(=O)C=C(C)OC1=O (stereo not given) [Sodium dehydroacetate]	-0.21
CCCOc1ccc2c(c1)CC[C@@H]1[C@@H]2CC[C@]2(C)[C@@H](OC)CC[C@@H]12 [Promestriene]	1.7
NC(=O)c1ncn([C@@H]2O[C@H](CO)[C@@H](O)[C@H]2O)n1 [Ribavirin]	0.49
CN(C)[C@@H](CCOc1cccc2ccccc12)c1ccccc1 [Dapoxetine HCl]	-0.28
CCCCc1oc2ccccc2c1C(=O)c1cc(I)c(OCCN(CC)CC)c(I)c1 [Amiodarone HCl]	4.79
OCCOc1ccc(/C(=C(/CCCl)c2ccccc2)c2ccccc2)cc1 [Ospemifene]	-0.62
COc1cc(O)c(C(=O)Nc2nc(C(=O)NCCN(C(C)C)C(C)C)cs2)cc1OC [Acotiamide]	0.93
CN(C)c1cc(NC(=O)CNC(C)(C)C)c(O)c2c1CC1CC3C(N(C)C)C(=O)C(C(N)=O)=C(O)C3(O)C(=O)C1=C2O (stereo not given) [Tigecycline]	-0.19
Cc1c(Cl)cccc1Nc1ccccc1C(=O)O [Tolfenamic Acid]	-0.87
CC(N)C12CC3CC(CC(C3)C1)C2 (stereo not given) [Rimantadine]	0.67
Clc1ccc(CCC(Cn2ccnc2)Sc2c(Cl)cccc2Cl)cc1 (stereo not given) [Butoconazole]	5.14
CC(C)Cc1ccc(C(C)C(=O)O)cc1 (stereo not given) [Ibuprofen]	-3.22
Clc1ccc2c(N3CCN(CCCN4CCN(c5ccnc6cc(Cl)ccc56)CC4)CC3)ccnc2c1 [Piperaquine phosphate]	-0.06
CN(C)C(=O)COC(=O)Cc1ccc(OC(=O)c2ccc(NC(=N)N)cc2)cc1 [Camostat Mesilate]	-0.25
